Measured values: PubChem BioAssay (NCI)
The panel holds about 83,000 compounds, 20% with a hit somewhere; the sample as a whole holds those more often.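 Testing used 96-well plates and a 48-hour single-concentration exposure. Example: -40 means 40% of the starting cells died.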 The source made the active and inactive calls. Rule for the calls: active = growth percent below 10; inactive = the rest.

Columns and labels:
Assay in all cases: NCI-60 one-dose screen, 48 h (100 = growth as untreated, 0 = no growth, -100 = all killed)
Details in all cases: 10 µM unless noted
T-47D breast = test system: T-47D breast
BT-549 breast = test system: BT-549 breast
MDA-MB-435 melanoma = test system: MDA-MB-435 melanoma
SW-620 colon = test system: SW-620 colon
MCF7 breast = test system: MCF7 breast
HCT-116 colon = test system: HCT-116 colon
HCC-2998 colon = test system: HCC-2998 colon
KM12 colon = test system: KM12 colon

Measured: growth

O=C1c2ccccc2C(=O)c2c1c(C(=O)NCc1ccccc1)c1ccccn21
inactive: T-47D breast 103% | BT-549 breast 101% | MDA-MB-435 melanoma 103% | SW-620 colon 94.2% | MCF7 breast 79% | HCT-116 colon 97.1% | HCC-2998 colon 99.9% | KM12 colon 101%

Cc1ccnc(Nc2ccc([N+](=O)[O-])c(NCCN3CCOCC3)n2)c1
active: MDA-MB-435 melanoma -20.5% | HCT-116 colon -12.9% | KM12 colon 5.83%
inactive: T-47D breast 83.9% | BT-549 breast 18.6% | SW-620 colon 27.9% | MCF7 breast 21% | HCC-2998 colon 14.4%

CC(C)(C)c1cc(Cl)c(O)c(CNCCO)c1
inactive: T-47D breast 98.7% | BT-549 breast 109% | MDA-MB-435 melanoma 101% | SW-620 colon 86.4% | MCF7 breast 96.3% | HCT-116 colon 99.1% | HCC-2998 colon 104% | KM12 colon 111%

C/C(=N\O)c1ccc(NC(=O)CSc2nnc(-c3cc(-c4ccc(S(C)(=O)=O)cc4)nc4ccccc34)n2-c2ccccc2)cc1
inactive: T-47D breast 63% | BT-549 breast 88.2% | MDA-MB-435 melanoma 93.5% | SW-620 colon 97.4% | MCF7 breast 85.6% | HCT-116 colon 83.7% | HCC-2998 colon 105% | KM12 colon 81.9%

CCN(CC)CCN1C(=O)c2cccc3c(/C=C/CN4C(=O)c5cccc6cccc(c56)C4=O)ccc(c23)C1=O
inactive: T-47D breast 94.8% | BT-549 breast 89.8% | MDA-MB-435 melanoma 103% | SW-620 colon 90.4% | HCT-116 colon 95.5% | HCC-2998 colon 105% | KM12 colon 63.6%
active: MCF7 breast 4.8%

N=c1c(S(=O)(=O)c2ccccc2)cc2c(=O)n3ccccc3nc2n1CC1CCCO1 (configuration not stated)
inactive: T-47D breast 104% | BT-549 breast 101% | MDA-MB-435 melanoma 109% | SW-620 colon 96.1% | MCF7 breast 106% | HCT-116 colon 105% | HCC-2998 colon 105% | KM12 colon 108%

CC1(C)CC[C@]2(C(=O)N[C@H](CO)Cc3ccccc3)CC[C@]3(C)C(=CC[C@@H]4[C@@]5(C)CCCNC(C)(C)[C@@H]5CC[C@]43C)[C@@H]2C1
inactive: T-47D breast 69.8% | BT-549 breast 89.9% | MDA-MB-435 melanoma 73.4% | SW-620 colon 79.8% | MCF7 breast 83.9% | HCT-116 colon 44.4% | HCC-2998 colon 56% | KM12 colon 96%

C=C1CC[C@@H]2[C@](C)(COC(C)=O)[C@H](OC(C)=O)CC[C@@]2(C)[C@@H]1CC(Nc1ccc(S(=O)(=O)NC(C)=O)cc1)C1=CCOC1=O (some centres not stated)
active: T-47D breast -3.67% | BT-549 breast -62.6% | MDA-MB-435 melanoma -38.8% | SW-620 colon -65.6% | MCF7 breast -33.6% | HCT-116 colon -63.9% | HCC-2998 colon -12.7% | KM12 colon -34%

COC(=O)CCC/C=C\C[C@H]1C=CC(=O)/C1=C/C[C@@H](O)C/C=C\CC(F)(F)F
active: T-47D breast 2.7% | BT-549 breast -18.3% | MDA-MB-435 melanoma 4.2% | SW-620 colon -36% | MCF7 breast 4.67% | HCT-116 colon -61.4% | HCC-2998 colon -68.7% | KM12 colon -31.7%

Cc1ccc(S(=O)(=O)N2CCC(=O)c3ccccc32)cc1
inactive: T-47D breast 78.7% | BT-549 breast 65.6% | SW-620 colon 44.7% | MCF7 breast 40.5% | HCT-116 colon 59.4% | HCC-2998 colon 83.8% | KM12 colon 33.5%
active: MDA-MB-435 melanoma 6.12%

CCOc1c(OC)cc2c(c1O)C(=O)N[C@@H]1[C@@H](O)[C@@H](O)[C@H](O)C[C@@H]21
inactive: T-47D breast 92.8% | BT-549 breast 99.6% | MDA-MB-435 melanoma 108% | SW-620 colon 107% | MCF7 breast 92.1% | HCT-116 colon 104% | HCC-2998 colon 102% | KM12 colon 104%

CN1CCN(CCCOc2cccc3nc(Nc4ccc(F)c(F)c4)ccc23)CC1
inactive: T-47D breast 19.4% | BT-549 breast 52.8%
active: MDA-MB-435 melanoma -81.5% | SW-620 colon -90.3% | MCF7 breast -87.6% | HCT-116 colon -41.2% | HCC-2998 colon -83.8% | KM12 colon -77.3%

O=C(N=Nc1c(O)[nH]c2ccccc12)Nc1ccc(F)cc1
inactive: T-47D breast 66.2% | BT-549 breast 89.6% | MDA-MB-435 melanoma 98.3% | SW-620 colon 89.4% | MCF7 breast 71.3% | HCT-116 colon 82% | HCC-2998 colon 100% | KM12 colon 85.5%

Cc1nn(-c2cc(NC3CCC(O)CC3)c3c(=O)[nH]c(CCC(F)(F)F)cc3c2)c2c1C(=O)CC(C)(C)C2 (configuration not stated)
inactive: T-47D breast 62.9% | BT-549 breast 43.8% | MDA-MB-435 melanoma 19.3% | SW-620 colon 24.1% | MCF7 breast 26.5% | HCT-116 colon 38% | HCC-2998 colon 10.9% | KM12 colon 23.4%
